This passage reports binding signal results from article PMC3737563, “Investigation of DNA sequence recognition by a streptomycete MarR family transcriptional regulator through surface plasmon resonance and X-ray crystallography”.

The target in the experiment is T1, SCO3205 (MarR family regulator) (Streptomyces coelicolor, UniProt Q9KYU1 1-163).
T1 sequence: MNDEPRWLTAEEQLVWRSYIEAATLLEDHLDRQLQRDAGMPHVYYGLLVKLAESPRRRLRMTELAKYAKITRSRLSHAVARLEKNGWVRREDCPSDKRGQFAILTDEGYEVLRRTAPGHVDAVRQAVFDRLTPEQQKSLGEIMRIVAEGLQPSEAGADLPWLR
Nature of the experiment: SPR (ReDCaT); 100 nM SCO3205 dimer; HBS-EP+ buffer: 10 mM HEPES pH 7.4, 150 mM NaCl, 3 mM EDTA, 0.05% (v/v) surfactant P20; 20 C; Biacore T200, ReDCaT SA chip; high values mean tight binding. To be noted: protein: recombinant; tags: N-terminal His tag plus TEV site, not removed; chain copies: 2; label: biotin linker S6 hybridised to overhang; dsDNA, one strand shown. Background: SPR reads the build-up and loss of mass on a sensor chip optically.

In the case of GACCTGTTCAAAGCTCAAGCAGAA, the binding signal came out at 48.5 %Rmax.

Take ACGGCACGTAAAGATTGAGAGTTCAAGT: the binding signal came out at 80.4 %Rmax.

For the sequence CATGGCTACTCCAATACTTGAACTCTCAA, the binding signal turned out to be 35.7 ± 0.566 %Rmax.

Take ACGCCGATTTTGTTTAATGTTC: the binding signal was determined as 5.1 %Rmax.

In the case of CGAGACGGTTCCTTGAACATTAAACAAA, the binding signal came to 68.4 %Rmax.

ACGCCGATTTTGTTTAATGTTCAAGGAACC: the binding signal is 117 %Rmax.

Regarding ACTCCAATACTTGAACTCTC, the binding signal was determined as 7.8 %Rmax.

As for CAATACTTGAACTCTCAATCTTTA, the binding signal is 101 %Rmax.

Regarding CGAGACGGTTCCTTGAACATTAAACAAAATCGGCGT, the binding signal worked out at 108 %Rmax.

As to ACGGCACGTAAAGATTGAGAGTTCAAGTAT, the binding signal came to 87.9 %Rmax.

As for ACGCCGATTTTGTTTAATGTTCAAGGAACCGT, the binding signal worked out at 110 %Rmax.

For ACTCCAATACTTGAACTCTCAATCTTTACG, the binding signal was determined as 119 %Rmax.

With ACGGCACGTAAAGATTGAGAGTTCAAGTATTGGA, the binding signal stood at 116 %Rmax.

Turning to ACTCCAATACTTGAACTCTCAATCTTTACGTGCC, the binding signal was 110 %Rmax.

For the sequence CGAGACGGTTCCTTGAACATTAAACAAAATCGGC, the binding signal stood at 112 %Rmax.

TACTTGAACTCTCAATCTTTACGTGCCGT: the binding signal is 113.9 ± 0.424 %Rmax.

Consider CGAGACGGTTCCTTGAACATTAAACA, for which the binding signal was found to be 68.6 %Rmax.

Consider TTGATGTTGAATGTTCAACCAGTC, for which the binding signal worked out at 118 %Rmax.

As for TTTTGTTTAATGTTCAAGGAACCGTCTCG, the binding signal was determined as 127.2 ± 0.636 %Rmax.

For the sequence ACTCCAATACTTGAACTCTCAATCTTTAC, the binding signal was determined as 115.8 ± 0.283 %Rmax.

As to ACTCCAATACTTGAACTCTCAA, the binding signal worked out at 41.3 %Rmax.

ACGCCGATTTTGTTTAATGTTCAAGGAAC: the binding signal came to 109.7 ± 0.566 %Rmax.

As for ACGGCACGTAAAGATTGAGAGTTCAAGTATTG, the binding signal is 112 %Rmax.

For the sequence ACGCCGATTTTGTTTAATGTTCAA, the binding signal stood at 29.9 %Rmax.

On to ACTCCAATACTTGAACTCTCAATCTT, for which the binding signal turned out to be 116 %Rmax.

Regarding AAGAAGTTCAAGCTTCAACCAAAA, the binding signal stood at 95.2 %Rmax.

ACTCTCAATCTTTACGTGCCGTCAATCTA: the binding signal worked out at 3.05 ± 0.354 %Rmax.

Take TCAATCTACGCCGATTTTGTTTAATGTTC: the binding signal is 5 %Rmax.

With ACTCCAATACTTGAACTCTCAATCTTTA, the binding signal worked out at 115 %Rmax.

On to ACGGCACGTAAAGATTGAGAGTTCAA, for which the binding signal was 4.7 %Rmax.

As to ACGGCACGTAAAGATTGAGAGTTCAAGTATTGGAGT, the binding signal turned out to be 110 %Rmax.

As to ACGCCGATTTTGTTTAATGTTCAAGGAACCGTCT, the binding signal was 118 %Rmax.

With ACTCCAATACTTGAACTCTCAATCTTTACGTGCCGT, the binding signal came out at 115 %Rmax.

In the case of ACGCCGATTTTGTTTAATGTTCAAGGAA, the binding signal came out at 94 %Rmax.

As for CGAGACGGTTCCTTGAACATTAAA, the binding signal stood at 22 %Rmax.

Consider CGAGACGGTTCCTTGAACATTAAACAAAATCG, for which the binding signal was determined as 108 %Rmax.

Regarding CGAGACGGTTCCTTGAACATTAAACAAAAT, the binding signal worked out at 102 %Rmax.

In the case of ACTCCAATACTTGAACTCTCAATC, the binding signal is 92.7 %Rmax.

As for ACTCCAATACTTGAACTCTCAATCTTTACGTG, the binding signal was 108 %Rmax.

For ACGCCGATTTTGTTTAATGTTCAAGG, the binding signal was 81 %Rmax.
